From PubChem BioAssay AID504456 (NMMLSC, 2011)
The other results are listed elsewhere or left out. The source made the active and inactive calls.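 How the source made its calls: active means growth rating at most 1 for wild type yeast while the TORC1 bypass strain still grows fully, rated 3; inactive means the rest.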

Assay: wild-type yeast growth inhibition sparing TORC1 bypass cells, mechanism study for yeast TOR pathway GFP screen, BY4741 wild type, TORC1 bypass strain (AID 504456)
Conditions: S. cerevisiae BY4741 spot growth rating, 48-72 h, at 30 µM
[1] = TORC1 bypass strain growth rating

## Cc1ccc(-c2nn(C(C)(C)C)c3ncnc(N)c23)cc1
[1]
  growth rating (0-3): 3
Higher = less active
  growth rating (0-3): 3 (inactive)

## CN(C)CCCNc1nc(N)c([N+](=O)[O-])c(Nc2cccc(F)c2)n1
[1]
  growth rating (0-3): 3
Higher = less active
  growth rating (0-3): 3 (inactive)
